High-throughput results: PubChem BioAssay, National Center for Advancing Translational Sciences (NCATS)
The list is not random: actives were taken first. Their share in the collection is about 21%.
NS1 function inh = blocks influenza NS1 protein function | Potency, µM (highest dose often 46.1 µM), for the others: at the highest dose activity, positive = more growth | AID 2326 | 270,000 tested, 0.4% active; calls by dose curve; also: potency is read from the fitted curve at half-maximal effect; actives are rising curves; nearly all actives have a fitted effect of over 50% in size
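Growth recovery, yeast-based: influenza A NS1 expressed in S. cerevisiae causes slow growth, and suppressors are detected by OD600. The parent strain without NS1 is used as positive control.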
Pf growth 96h = P. falciparum growth inhibition at 96 hours; Potency, µM (titrated, usually from 28.7 µM), inactives show top-dose activity change, negative = inhibition, most hits filed as inhibitors; P. falciparum luciferase reporter growth, 96 h; 320,000 tested, 6.9% active; also: potency is read from the fitted curve at half-maximal effect; % is scaled to controls: 0 for no effect and ±100 for the full control effect
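Erythrocytes infected with luciferase-expressing P. falciparum were dispensed at 2% hematocrit and 0.05% parasitemia (final), then incubated with compounds 96 hours at 37 C in 5% CO2. Luminescence after detection reagent addition reported growth.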
Shiga inhibitor = blocks Shiga toxin action in Vero cells | 290,000 tested, 9.2% active | inhibition, % at 38.7 µM | Vero cells, Shiga toxin protein synthesis inhibition reporter; in the data active = inhibition mostly above about 28%, no sharp cut-off; inactive = mostly below about 43%; also: 0% is about no effect
Pf growth 48h = P. falciparum growth inhibition at 48 hours (one generation); P. falciparum luciferase growth in erythrocytes, 48 h; Potency, µM (series often up to 28.7 µM), for inactives: at the top dose activity change, negative = inhibition, most hits filed as inhibitors; 310,000 tested, 5.9% active; AID 504832; also: potency is read from the fitted curve at half-maximal effect; % is scaled to controls: 0 for no effect and ±100 for the full control effect
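Read-out is firefly luciferase luminescence from an integrated reporter in P. falciparum, so falling signal marks reduced parasite growth. Infected erythrocytes were at 2% hematocrit and 0.1% parasitemia (final) in Albumax-supplemented RPMI 1640.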
Sm TGR inh = S. mansoni TGR enzyme inhibition; Q962Y6; purified TGR, DTNB reduction, TNB absorbance 405 nm; Potency, µM (doses to about 114 µM), for inactives: at the highest dose activity change, negative = inhibition, most hits filed as inhibitors; 360,000 tested, 3% active; also: potency is read from the fitted curve at half-maximal effect; % is scaled to controls: 0 for no effect and ±100 for the full control effect; nearly all actives have a fitted effect of over 60% in size
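First, TGR (20 nM dispensed) and NADPH were mixed with compound. Second, a 15 min room-temperature incubation followed. Third, further NADPH and then DTNB were added to start the reaction. Finally, TNB absorbance was monitored kinetically.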
Cycloheximide cs = counter-screen for Shiga toxin inhibitors: cycloheximide protein synthesis inhibition. cell reporter, cycloheximide protein synthesis inhibition counterscreen. max response, %. 300,000 tested, 12% active. AID 2314; in the data active = max response mostly above about 13%, no sharp cut-off; inactive = mostly below about 14%; also: read at 38.3 µM for the half of the compounds with a filed dose; 0% is about no effect
* = called active by the depositor; [ ] = another dose, or the depositor's remark. Unless noted, calls follow the shape of the dose curve; as a rule, active = well fitted curve in the direction sought with a large enough effect; inconclusive = small, poorly fitted or top-dose-only effect, or another doubt; inactive = no such curve, though single readings can be large; an effect the other way counts as inactive or inconclusive.

For C[C@H](NC(=O)c1nc[nH]c1C(=O)N[C@@H](CCCCNC(=O)OC(C)(C)C)C(=O)OC(C)(C)C)C(=O)OC(C)(C)C the results were NS1 function inh -7.4%, Pf growth 96h 13.1µM*, Shiga inhibitor -6.6, Pf growth 48h 9.28µM*, Sm TGR inh 3.8% and Cycloheximide cs -3.5.
COc1ccc(-n2c(=O)c3c(c4cc(OC)ccc4n3C)n(CCC(C)C)c2=O)cc1 was read as Sm TGR inh 19.4%.
COc1ccc2nc(C)cc(SCC(=O)N/N=C/c3c(OC)ccc4ccccc34)c2c1 was read as NS1 function inh 21.7%, Pf growth 96h 0.0%, Shiga inhibitor 14.5, Pf growth 48h 4.9%, Sm TGR inh -2.5% and Cycloheximide cs -0.7.
O=P(O)(O)C(O)(Cc1cccnc1)P(=O)(O)O was read as Pf growth 96h 24.3% and Pf growth 48h -5.2%.
`O=C(COC(=O)/C=C/c1ccco1)NCc1ccccc1Cl` gave Pf growth 96h 3.5%, Shiga inhibitor -11.9, Pf growth 48h 48.8%, Sm TGR inh 17.8µM* and Cycloheximide cs 0.6.
For COc1ccc(C(=O)N/N=C/C(C)c2ccccc2)cc1OC (stereo unspecified) the results were NS1 function inh 7.2%, Pf growth 96h -5.9%, Shiga inhibitor 27.4, Pf growth 48h -9.0%, Sm TGR inh 3.9% and Cycloheximide cs 9.3.
`Cc1cc(NC(=O)c2noc3c2CCCCC3)no1` gave NS1 function inh -6.2%, Pf growth 96h 49.2%, Shiga inhibitor 130.3*, Pf growth 48h 86.5%, Sm TGR inh 9.0% and Cycloheximide cs 28.6*.
CC(=O)N1CCc2c(sc3c2c(=O)n(-c2ccccc2)c(=O)n3CC(=O)NCC2CCCO2)C1 (stereo unspecified) was read as NS1 function inh 5.2%, Pf growth 96h inconclusive, Shiga inhibitor -12.8, Pf growth 48h 3.5%, Sm TGR inh -4.7% and Cycloheximide cs -3.3.
For Cc1cccc(-c2c3c(=O)n(C)c(=O)n(C)c3c3nnc4ccccc4n23)c1 the results were NS1 function inh 19.6%.
`COC(=O)c1sc(C(C)(C)C)cc1CS(=O)(=O)c1ccc(Cl)cc1` gave NS1 function inh 0.3%, Pf growth 96h inconclusive, Shiga inhibitor 1.5, Pf growth 48h inconclusive, Sm TGR inh 17.0% and Cycloheximide cs -1.7.
For CCc1ccc(C(=O)NNc2ccc(Cl)cc2)cc1 the results were NS1 function inh -68.0%, Pf growth 96h 49.2%, Shiga inhibitor 58.7*, Pf growth 48h -10.1%, Sm TGR inh -1.8% and Cycloheximide cs 48.0*.
`CC(C)c1cccc(C2=CC(=O)C[C@H](c3ccc4c(c3)OCO4)C2)c1` gave Pf growth 96h 8.28µM*, Pf growth 48h 13.1µM* and Sm TGR inh -0.8%.
`Clc1ccc(-n2cccc2CN2CCc3c([nH]c4ccccc34)C2c2ccccn2)nc1` (stereo unspecified) gave NS1 function inh 2.1%, Pf growth 96h 10.4µM*, Shiga inhibitor 1.9, Pf growth 48h 9.28µM*, Sm TGR inh inconclusive and Cycloheximide cs -0.9.
`COC(=O)c1ccc(COc2ccc(/C=N/Nc3cccc(C(=O)O)c3)cc2)cc1` gave NS1 function inh -4.7%, Pf growth 96h inactive, Shiga inhibitor 108.8*, Pf growth 48h 413.2%, Sm TGR inh inconclusive and Cycloheximide cs 83.8*.
`COc1ccc(/C=C2\N=C(SC)NC2=O)cc1` gave NS1 function inh -18.4%, Pf growth 96h 18.7%, Shiga inhibitor 120.3*, Pf growth 48h 12.7%, Sm TGR inh -0.3% and Cycloheximide cs 24.9.
O=C(COc1ncnc2ccc(Br)cc12)NCc1ccc2c(c1)OCO2 was read as NS1 function inh -11.8%, Shiga inhibitor -12.5, Pf growth 48h 11.3%, Sm TGR inh 1.4% and Cycloheximide cs -2.8.
For Cc1cc2c(N=NC(=O)CCc3ccccc3)c(O)[nH]c2cc1Br the results were NS1 function inh -1.5%, Pf growth 96h inconclusive, Shiga inhibitor -19.8, Pf growth 48h 2.7%, Sm TGR inh 2.4% and Cycloheximide cs -3.2.
For CCCCc1nc2cc(C(=O)N3CCC(OCCOC)CC3)ccc2o1 the results were NS1 function inh 2.1%, Pf growth 96h 9.0%, Shiga inhibitor 72.6*, Pf growth 48h 9.5%, Sm TGR inh -4.3% and Cycloheximide cs 27.7*.
For Oc1ccccc1/C=N/Nc1nc2ccccc2o1 the results were NS1 function inh -33.5%, Pf growth 96h 2.08µM*, Shiga inhibitor 97.1*, Pf growth 48h 2.62µM*, Sm TGR inh -1.3% and Cycloheximide cs 62.3*.
COc1cccc(-c2csc(NC(=O)Nc3ccccc3)n2)c1 was read as NS1 function inh -1.1%, Pf growth 96h inconclusive, Shiga inhibitor 57.5*, Pf growth 48h 9.5%[0.00184 µM], Sm TGR inh 8.7% and Cycloheximide cs 14.5*.
Screening FC(F)(F)c1cnc(N2CCN(C(=S)NCc3ccccc3)CC2)c(Cl)c1 returned NS1 function inh 2.5%, Pf growth 96h 24.7%, Shiga inhibitor -7.2, Pf growth 48h 11.8%, Sm TGR inh -2.0% and Cycloheximide cs -0.5.
Cn1ccnc1SCC(=O)Nc1ccc2c(c1)COC2=O was read as NS1 function inh 2.0%, Shiga inhibitor 52.0*, Pf growth 48h 9.7%, Sm TGR inh -5.2% and Cycloheximide cs 14.5.
For Cc1ccc(S(=O)(=O)N2CCC(C(=O)N3CCC[C@H]3C(=O)NCC(C)C)CC2)cc1 the results were NS1 function inh -0.8%, Pf growth 96h 0.4%, Shiga inhibitor 27.2, Pf growth 48h inconclusive, Sm TGR inh -26.2% and Cycloheximide cs -4.2.
For COc1ccc(-n2ncc3c(NCc4ccc5c(c4)OCO5)ncnc32)cc1 the results were NS1 function inh 4.6%, Pf growth 96h 67.0%, Shiga inhibitor 26.7*, Pf growth 48h 98.5%, Sm TGR inh 7.4% and Cycloheximide cs 24.8*.
`O=C1CSC(=S)N1/N=C/c1ccc(Cl)c([N+](=O)[O-])c1` gave NS1 function inh 5.1%, Pf growth 96h inconclusive, Shiga inhibitor 8.1, Pf growth 48h inconclusive, Sm TGR inh 22.4µM* and Cycloheximide cs 12.0.
Screening CCc1ccc(NC(=O)Nc2nnc(N(C)C3CCCCC3)s2)cc1 returned Sm TGR inh -1.8%.
For COc1ccccc1C(=O)NC(CCSC)C(=O)NCc1ccccn1 (stereo unspecified) the results were Pf growth 96h 11.4%, Pf growth 48h 18.9% and Sm TGR inh 4.3%.
`COc1cc2c3c(c1)/C(=C1/SC(NC(C)=O)=NC1=O)C(=O)N3C(C)(C)C=C2C` gave NS1 function inh -32.7%, Shiga inhibitor -9.5, Pf growth 48h -21.8%, Sm TGR inh 39.8µM* and Cycloheximide cs -1.5.
`O=C(/C=C/c1ccc(Cl)cc1)N1CCC(c2nc3ccccc3o2)CC1` gave Sm TGR inh 0.3%.
CCN(CC)C(=O)C1c2ccccc2Oc2ccccc21 was read as NS1 function inh 12.8%, Pf growth 96h 5.22µM*, Shiga inhibitor 15.5, Pf growth 48h 27.7%, Sm TGR inh -12.8% and Cycloheximide cs -1.5.
